Only some compounds are listed: those with a hit (about 12% of all), similar ones and a draw of the others.
HP1b binding inh: HTS for Inhibitors of HP1-beta Chromodomain Interactions with Methylated Histone Tails; hit rate 0.56% among 390,000; Potency, µM (titrated, usually from 114 µM), most hits filed as inhibitors; Chromobox protein homolog 1 (Homo sapiens), P83916; AlphaScreen HP1-beta / biotin-H3K9me3 peptide binding; AID 540317, 2011; further: nearly all actives have a fitted effect of over 70% in size
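AlphaScreen: HP1-beta (50 nM) preformed 30 min with biotin-H3(1-18)K9me3 peptide (50 nM) in PBS pH 7.4, 0.01% Tween-20. Compound added for 30 min at RT, then streptavidin donor/nickel chelate acceptor beads (10 ug/mL) for 30 min.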
G9a inh: qHTS Assay for Inhibitors of Histone Lysine Methyltransferase G9a; G9a H3K9 monomethylation, AlphaScreen, 2 h; Potency, µM (titrated, usually from 102 µM), actives largely listed as inhibitors; hit rate 8.8% among 350,000; AID 504332, 2011; further: nearly all actives have a fitted effect of over 75% in size
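AlphaScreen read-out: biotin-H3K9 peptide (500 nM) methylation by 20 nM enzyme with 20 uM SAM, 2 h at room temperature after 15 min compound preincubation; anti-monomethyl H3K9 antibody plus donor/acceptor beads, 10 min dark.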
BAZ2B block: qHTS Assay for Inhibitors of BAZ2B; AlphaScreen BAZ2B-H3K14Ac peptide displacement; Potency, µM (top dose mostly 114 µM), actives largely listed as inhibitors; hit rate 4.4% among 360,000; AID 504333, 2011; further: nearly all actives have a fitted effect of over 60% in size
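Inhibition is scored as reduced AlphaScreen emission. The BAZ2B/b-H3(5-23)K14Ac complex (50 nM each) in PBS pH 7.4, 0.01% Tween-20 meets compound (up to 110 uM) for 30 min at RT before bead addition.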
Sfp PPTase inh: qHTS Assay for Inhibitors of Bacillus subtilis Sfp phosphopantetheinyl transferase (PPTase); Biochemical Sfp PPTase activity, qHTS; Potency, µM, most hits filed as inhibitors; AID 1490, 2009; hit rate 3.5% among 310,000; 4'-phosphopantetheinyl transferase ffp (Bacillus subtilis), Q9F4F7;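 further: the enzyme is Sfp with the accession as filed and its product quenches rhodamine fluorescence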
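Fluorescence-quenching assay: 15 nM Sfp-PPTase preincubated 15 min at room temperature with compound, then 5 uM rhodamine-CoA and 12.5 uM BHQ-2-labelled YbbR peptide added. Fluorescence (ex 525/em 598 nm) read at start and after 30 min; difference gives rate.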
JMJD2A Tudor: qHTS Assay for Inhibitors of JMJD2A-Tudor Domain | Lysine-specific demethylase 4A (Homo sapiens), O75164 | AlphaScreen JMJD2A-Tudor / H3K4me3 peptide binding | Potency, µM (series often up to 114 µM), actives largely listed as inhibitors | hit rate 4.4% among 390,000 | AID 504339, 2011; further: nearly all actives have a fitted effect of over 50% in size
PLK1 PBD block: qHTS for Inhibitors of PLK1-PDB (polo-like kinase 1 - polo-box domain): Primary Screen; AID 720504, 2013; Potency, µM, hits mostly inhibitors; hit rate 2.8% among 360,000; Plk1 PBD binding of FITC phosphopeptide, fluorescence polarization; further: series mostly up to about 57 µM; nearly all actives have a fitted effect of over 65% in size
Target sequence (P53350 whole entry, looked up, the tested form may be a part): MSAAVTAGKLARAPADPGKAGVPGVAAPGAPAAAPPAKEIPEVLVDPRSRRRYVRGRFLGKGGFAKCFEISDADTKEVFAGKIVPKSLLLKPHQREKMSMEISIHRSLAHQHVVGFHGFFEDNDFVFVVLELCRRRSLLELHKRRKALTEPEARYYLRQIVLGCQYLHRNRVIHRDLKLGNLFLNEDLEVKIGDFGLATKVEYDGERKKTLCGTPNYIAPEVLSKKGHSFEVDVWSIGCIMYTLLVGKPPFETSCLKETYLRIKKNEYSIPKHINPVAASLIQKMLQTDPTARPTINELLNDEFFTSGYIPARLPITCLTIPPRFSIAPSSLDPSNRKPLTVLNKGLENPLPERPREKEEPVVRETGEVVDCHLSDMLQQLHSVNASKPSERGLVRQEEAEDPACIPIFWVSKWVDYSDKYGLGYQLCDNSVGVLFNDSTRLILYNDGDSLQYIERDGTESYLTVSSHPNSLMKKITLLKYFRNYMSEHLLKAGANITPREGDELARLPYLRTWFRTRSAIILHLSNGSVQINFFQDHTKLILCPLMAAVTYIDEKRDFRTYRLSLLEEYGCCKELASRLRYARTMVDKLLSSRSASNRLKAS
Sfp inh conf: Confirmation qHTS Assay for Inhibitors of Bacillus subtilis Sfp phosphopantetheinyl transferase (PPTase); Potency, µM (titrated, usually from 114 µM), actives largely listed as inhibitors; shares compounds with Sfp PPTase inh; hit rate 79% among 380; AID 2701, 2010; Sfp PPTase enzymatic assay, qHTS titration
Sfp gel assay: Gel-Based Assay for Inhibitors of Bacillus subtilis Sfp phosphopantetheinyl transferase (PPTase) | shares compounds with Sfp PPTase inh | purified Sfp, gel-based phosphopantetheinylation read-out | Potency, µM, most hits filed as inhibitors | hit rate 20% among 210 | AID 2707, 2010;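 active means potency below 100 µM; inconclusive means dose-dependent response but potency above 100 µM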;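 further: potency is an IC50 for inhibitors of Sfp transfer activity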
Each line names hits and unclear results; the compound was inactive in the other large screens (follow-up assays come after a bar, where shown). Unless noted, the call rests on the fitted dose curve; in most records, active means well fitted curve in the direction sought with a large enough effect; inconclusive means small, poorly fitted or top-dose-only effect, or another doubt; inactive means no such curve, though single readings can be large; an effect the other way counts as inactive or inconclusive.

CCCC(=O)Nc1ccc(-c2csc(NNC(C)=O)n2)cc1	G9a inh 35.5µM, Sfp PPTase inh 5.01µM, PLK1 PBD block inconclusive | Sfp inh conf inconclusive | Sfp gel assay inconclusive
CC1(CN2CCC(n3c(=O)[nH]c4ccccc43)CC2)OCc2ccccc2-n2cccc21 (stereo unspecified)	G9a inh inconclusive (no result: HP1b binding inh, BAZ2B block, JMJD2A Tudor, PLK1 PBD block)
O=C(CN1C(=O)CC(c2ccco2)Sc2ccccc21)NCC1CCCO1 (stereo unspecified)	G9a inh 11.2µM, Sfp PPTase inh 11.2µM | Sfp inh conf 7.44µM
CCC(CO)[n+]1c(C)cc(/C=C2\Sc3ccccc3N2Cc2ccccc2)cc1C (stereo unspecified)	G9a inh inconclusive, Sfp PPTase inh 35.5µM | Sfp inh conf 52.7µM | Sfp gel assay inconclusive
Cn1ncc2c(c(SCc3ccc(Cl)cc3Cl)nn2C)c1=O	HP1b binding inh inconclusive, G9a inh 8.91µM, Sfp PPTase inh 25.1µM, PLK1 PBD block 11.9µM | Sfp inh conf 16.7µM
S=C(NCc1ccc(Cl)cc1)Nc1ccccc1Cl	none
O=C1CN(CC(=O)N2CCOCC2)c2ccccc2O1	BAZ2B block inconclusive, Sfp PPTase inh 3.55µM (no result: HP1b binding inh, JMJD2A Tudor, PLK1 PBD block) | Sfp inh conf inactive
c1csc(-c2nn3c(C4COc5ccccc5O4)nnc3s2)c1 (stereo unspecified)	G9a inh 5.01µM, Sfp PPTase inh 7.94µM, PLK1 PBD block 23.8µM | Sfp inh conf 23.5µM
Cc1cc(C)cc(NC(=O)c2cc(S(=O)(=O)N3CCCCCC3)cn2C)c1	none (no result: Sfp PPTase inh, PLK1 PBD block)
Cc1ccc(C(CC(=O)N2CCNCC2)c2ccccc2)c(O)c1C (stereo unspecified)	none
COC(=O)c1ccc(N2CCC(C)CC2)c(N)c1	HP1b binding inh inconclusive, G9a inh 8.91µM, Sfp PPTase inh 31.6µM, JMJD2A Tudor inconclusive, PLK1 PBD block 21.2µM | Sfp inh conf 18.7µM
Cc1o[nH]c(=O)c1CCC(N)C(=O)O (stereo unspecified)	none (no result: HP1b binding inh, BAZ2B block, JMJD2A Tudor, PLK1 PBD block)
CN1CCN(C(=O)C[C@H]2CC[C@H]3[C@@H](COC[C@@H](O)CN3C(=O)C3CCCC3)O2)CC1	none (no result: HP1b binding inh, G9a inh, BAZ2B block, Sfp PPTase inh, JMJD2A Tudor)
COc1ccc(NC(=S)Nc2ccc(C)c(S(=O)(=O)N3CCCCC3)c2)cc1	none (no result: HP1b binding inh, JMJD2A Tudor, PLK1 PBD block)
CC(C)(O)C#Cc1ccc(C(=O)N2CCCC(CNS(=O)(=O)c3cccs3)C2)o1 (stereo unspecified)	G9a inh 28.2µM, Sfp PPTase inh 39.8µM | Sfp inh conf 59.1µM
CC(=O)NC(Cc1c[nH]c2ccccc12)C(=O)OCC(=O)N1CCCCCC1 (stereo unspecified)	none
COC(=O)c1cc(C)nc(Sc2ccccc2N)n1	HP1b binding inh inconclusive, G9a inh 3.55µM, Sfp PPTase inh 2µM, JMJD2A Tudor 44.7µM, PLK1 PBD block 1.68µM | Sfp inh conf 4.18µM
CN(CC1CCOCC1)C(=O)CC1C(=O)NCCN1Cc1ccc(-c2ccccc2)cc1 (stereo unspecified)	none
Cc1ccccc1-n1nc(-c2ccc(N)cc2)cc1N	G9a inh inconclusive, Sfp PPTase inh 14.1µM, JMJD2A Tudor inconclusive | Sfp inh conf inactive | Sfp gel assay inactive
CCN(CC)S(=O)(=O)c1ccc(C(=O)Nc2ccc(Cc3ccncc3)cc2)cc1	none
O=C(O)COc1ccc2c(c1)O/C(=C\c1cccs1)C2=O	none
Cc1[nH]c2ccccc2c1C(=O)C(=O)N1CCN(c2cccc(Cl)c2)CC1	G9a inh inconclusive, JMJD2A Tudor inconclusive
